Bioassay records from PubChem.
Only some compounds are listed: those with a hit (about 10% of all), similar ones and a draw of the others.
Lamin A splicing: modulators of lamin A splicing; HeLa LMNA splicing GFP/RFP minigene ratio, 48 h; actives 0.01% (n = 200,000); AID 1487; Potency, µM (top dose mostly 46.1 µM), without a hit: at the highest dose ratio change, negative = inhibition, most hits filed as inhibitors; active = well fitted inhibition curve with a large enough effect in the signal ratio, with a control signal flat, not every such curve was filed as active; inconclusive = small, poorly fitted or top-dose-only effect, or effect the other way, or a change in a side signal; the % refers to the signal ratio; also: potency is read from the fitted curve at half-maximal effect
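S3 HeLa cells stably expressing lamin A-EGFP splicing minigene plus DsRed2, 600 cells/well, 48 h compound exposure at 37C. Laser-scanning cytometry; analysed as GFP (500-530 nm)/RFP (575-640 nm) total intensity ratio; 0.5% DMSO vehicle.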
HPGD block: HPGD (human) dehydrogenase inhibition. purified HPGD, NADH fluorescence kinetic, PGE2 substrate. Potency, µM, for the others: at the top dose activity change, negative = inhibition, actives largely listed as inhibitors. actives 4.3% (n = 150,000). AID 894; also: potency is read from the fitted curve at half-maximal effect
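20 nM HPGD preincubated 15 min at room temperature with compound in 50 mM Tris-HCl pH 8, 0.01% Tween 20. Started with 1 mM NAD+ and 30 uM prostaglandin E2; NADH fluorescence (360/450 nm) read 5 times over 30-s intervals, last minus first.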
ALDH1A1 block: blocks purified human ALDH1A1 activity; P00352; Purified ALDH1A1, NADH fluorescence, propionaldehyde substrate; Potency, µM (series often up to 75.3 µM), without a hit: at the highest dose activity, negative = inhibition, most hits filed as inhibitors; actives 7.3% (n = 220,000);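 also: potency is read from the fitted curve at half-maximal effect; plate controls were no enzyme wells and a reference inhibitor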
Target sequence (P00352 whole entry, looked up): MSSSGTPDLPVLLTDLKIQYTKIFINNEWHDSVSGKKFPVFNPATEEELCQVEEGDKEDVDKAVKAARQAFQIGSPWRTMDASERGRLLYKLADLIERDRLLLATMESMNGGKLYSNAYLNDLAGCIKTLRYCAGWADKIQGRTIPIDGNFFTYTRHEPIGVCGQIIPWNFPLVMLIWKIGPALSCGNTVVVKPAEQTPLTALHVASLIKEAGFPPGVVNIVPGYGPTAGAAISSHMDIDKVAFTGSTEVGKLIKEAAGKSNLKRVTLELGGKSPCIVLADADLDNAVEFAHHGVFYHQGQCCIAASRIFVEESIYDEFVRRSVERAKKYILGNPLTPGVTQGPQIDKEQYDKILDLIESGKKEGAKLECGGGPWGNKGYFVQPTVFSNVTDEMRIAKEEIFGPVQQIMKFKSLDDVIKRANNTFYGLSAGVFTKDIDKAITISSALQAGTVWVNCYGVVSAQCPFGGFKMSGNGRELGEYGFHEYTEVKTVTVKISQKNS
12-hLO inh: 12-hLO (ALOX12) enzyme inhibition; Potency, µM (top dose mostly 57.1 µM), for the others: at the highest dose activity change, negative = inhibition, usual class: inhibitors; purified 12-hLO, xylenol orange hydroperoxide absorbance; actives 0.12% (n = 150,000); active = well fitted inhibition curve with a large enough effect; inconclusive = small, poorly fitted or top-dose-only effect; also: potency is read from the fitted curve at half-maximal effect; nearly all actives have a fitted effect of over 55% in size
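Hydroperoxide output read as Fe(III)-xylenol orange absorbance, 573-to-405 nm ratio, after 30 min reaction with 40 uM arachidonic acid. Enzyme: 150 nM purified human 12hLO, 15 min compound preincubation; 25 mM Hepes pH 7.0, room temperature.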
PNC inhibitor: perinucleolar compartment assembly inhibition; PC3M PTB-GFP, PNC prevalence imaging, 16 h; hits give low values; activity change (PNC), negative = inhibition, % at 10 µM; actives 3.1% (n = 140,000);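 active = readout at or below -70, meaning at least 70% loss of cells showing the perinucleolar compartment, a nuclear body marking cancer cells; inconclusive = readout between -30 and a set limit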;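 also: plate controls were DMSO wells for no effect and camptothecin positive control wells for full effect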
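Read-out is percentage of cells bearing a perinucleolar compartment, from automated 20x imaging of fixed, Hoechst-stained PC3M PTB-GFP cells. Cells were seeded 4 h, then exposed 16 h to compound (23 nl of library stock) in duplicate plates.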
* marks the source's active call; other numbers are inactive results; [ ] = another dose, or the depositor's remark. Unless noted, calls follow the shape of the dose curve; as a rule, active = well fitted inhibition curve with a large enough effect (not every such curve was filed as active); inconclusive = small, poorly fitted or top-dose-only effect, or another doubt; inactive = no such curve, though single readings can be large or run the other way. Unless noted, % is scaled to controls: 0 for no effect and ±100 for the full control effect.

Screening COc1ccc(CCNC2CC(=O)N(N(C)C)C2=O)cc1OC (configuration not stated) returned ALDH1A1 block -15%.
For CCOc1ccccc1-n1c(SCC(=O)NC)nnc1-c1ccco1 the results were Lamin A splicing 4%, HPGD block -5%, ALDH1A1 block 7%, 12-hLO inh -1% and PNC inhibitor inconclusive.
`Cc1cc(C)nc(SCCC(=O)N(C)C)n1` gave Lamin A splicing 15%, HPGD block -15%, ALDH1A1 block 3%, 12-hLO inh -2% and PNC inhibitor 21.
Screening CN(C)C(=S)c1ccccc1 returned ALDH1A1 block 7.1µM*.
Screening Clc1ccccc1C1=CC(c2ccco2)n2nnnc2N1 (configuration not stated) returned ALDH1A1 block 13µM*.
For Cc1ccc(S(=O)(=O)N(C(=O)c2ccncc2)c2ccc(OC(=O)c3ccncc3)c3ccccc23)cc1 the results were Lamin A splicing inconclusive, HPGD block 20µM*, ALDH1A1 block 4µM*, 12-hLO inh -14% and PNC inhibitor 8.
`O=C(NC1CC(=O)N(c2ccc(F)cc2)C1)c1ccc2c(c1)OCO2` (configuration not stated) gave Lamin A splicing 24%[46 µM].
`COc1ccc(C(=O)CSc2nnc(CN3CCCCC3)n2-c2ccc(Cl)cc2)cc1OC` gave Lamin A splicing inconclusive, HPGD block -2%, ALDH1A1 block 0%, 12-hLO inh -1% and PNC inhibitor 75.
For Cc1ccc(-n2nnnc2SCc2nc3sc(C)c(C)c3c(=O)[nH]2)cc1 the results were Lamin A splicing 2%, HPGD block -5%, ALDH1A1 block 0%, 12-hLO inh 3% and PNC inhibitor inconclusive.
C=CCc1ccc(OCCCCNC(C)CC)c(OC)c1 (configuration not stated) was read as Lamin A splicing 10%, HPGD block 1%, ALDH1A1 block inconclusive, 12-hLO inh 2% and PNC inhibitor -23.
Screening COCCn1cc(C(=O)c2cc(Br)ccc2O)cc(C#N)c1=O returned Lamin A splicing 5%[46 µM] and ALDH1A1 block -11%.
CCOC(=O)C(CC)Sc1nc2c(c(=O)[nH]c(=O)n2C)n1C/C=C(/C)Cl (configuration not stated) was read as Lamin A splicing 21%, HPGD block 4µM*, ALDH1A1 block 3.5µM*, 12-hLO inh 0% and PNC inhibitor 23.
For COc1ccc(C(=O)n2cc(C(=O)c3cc(C)ccc3O)cn2)cc1OC the results were Lamin A splicing -9%, HPGD block inconclusive, ALDH1A1 block 0.16µM*, 12-hLO inh -11% and PNC inhibitor 135.
CCC(C)NC(=O)/C(=C/c1ccco1)c1ccccc1 (configuration not stated) was read as Lamin A splicing 13%, HPGD block 25µM*, ALDH1A1 block inconclusive, 12-hLO inh -24% and PNC inhibitor -3.
COc1ccc(C(=O)N/N=C2\CCc3ccccc32)cc1OC was read as ALDH1A1 block 2%.
Screening C=CCCCCCCCCC(=O)NN returned Lamin A splicing -6%, HPGD block -8%, ALDH1A1 block 14µM*, 12-hLO inh 3% and PNC inhibitor -9.
`O=C(NNS(=O)(=O)c1ccc(C(=O)NC2CCCC2)cc1)c1ccncc1` gave Lamin A splicing -2%[9.22 µM] and ALDH1A1 block 2.8µM*.
`COc1cc(C2Nc3ccc4ncccc4c3C3=C2C(=O)CC(C)(C)C3)cc(OC)c1O` (configuration not stated) gave Lamin A splicing -24%, HPGD block -13%, ALDH1A1 block 13µM*, 12-hLO inh 3% and PNC inhibitor -14.
`CC(C)(C)CC(C)(C)NC(=S)NC1CCN(Cc2ccccc2)CC1` gave Lamin A splicing inconclusive, HPGD block -2%, ALDH1A1 block inconclusive, 12-hLO inh inconclusive and PNC inhibitor inconclusive.
`Cc1ccc(C)c(NC(=O)CSc2nc3nccnc3c(=O)n2CCc2c[nH]c3ccccc23)c1` gave Lamin A splicing 1%[46 µM].
For COC(=O)c1cc(NC(=O)c2ccc(OC)cc2)c(=O)oc1C the results were Lamin A splicing 6%[46 µM] and ALDH1A1 block 2%.
`O=C1c2ccccc2S(=O)(=O)N1CC(O)COc1ccc(Br)cc1` (configuration not stated) gave Lamin A splicing 5%, HPGD block inconclusive, ALDH1A1 block inconclusive, 12-hLO inh -25% and PNC inhibitor -106*.
Cc1ccccc1C(=O)N1CCC(C(=O)Nc2ccc3c(c2)OCCO3)CC1 was read as Lamin A splicing -9%, HPGD block -16%, ALDH1A1 block 28µM*, 12-hLO inh -5% and PNC inhibitor 2.
CC1(C)OC(=O)C(=CNc2cccc(O)c2)C(=O)O1 was read as Lamin A splicing -14%, HPGD block -13%, ALDH1A1 block inconclusive, 12-hLO inh -6% and PNC inhibitor -19.
Screening CCCCn1c(SCC(=O)c2ccc(OC)cc2OC)nc2cc(S(N)(=O)=O)ccc21 returned Lamin A splicing 4%, HPGD block -7%, ALDH1A1 block 7.1µM*, 12-hLO inh -9% and PNC inhibitor inconclusive.
For Cc1[nH][nH]c(=O)c1C(c1ccc(-c2cccc(C(=O)O)c2)o1)c1c(C)[nH][nH]c1=O the results were Lamin A splicing 15%[46 µM] and ALDH1A1 block inconclusive.
For O=C(C1CCN(S(=O)(=O)N2CCC3(CC2)OCCO3)CC1)N1CCCCC1 the results were Lamin A splicing -2%, HPGD block 16µM*, ALDH1A1 block 2%, 12-hLO inh -2% and PNC inhibitor 6.
COc1cccc(NC(=O)CSc2nc3ccccc3c(=O)n2CCCC(=O)N2CCCC2)c1 was read as Lamin A splicing inconclusive, HPGD block 28µM*, ALDH1A1 block inconclusive, 12-hLO inh -3% and PNC inhibitor inconclusive.
N#CCC(=O)NN=C1CCCCCCCCCCC1 was read as Lamin A splicing 10%, HPGD block -12%, ALDH1A1 block 3.2µM*, 12-hLO inh 0% and PNC inhibitor 19.
For COc1ccc(-c2nc(C)c(CCNC(=O)c3ccccc3Br)s2)cc1OC the results were Lamin A splicing -18%[46 µM].
`O=C(Nc1ccc(S(=O)(=O)N2CCOCC2)cc1)C1COc2ccccc2O1` (configuration not stated) gave Lamin A splicing 16%, HPGD block 5%, ALDH1A1 block 1%, 12-hLO inh -8% and PNC inhibitor inconclusive.
Screening CCCCSc1nnc(CCCCCNC(=O)OC(C)(C)C)o1 returned Lamin A splicing inconclusive, HPGD block -23%, ALDH1A1 block -5%, 12-hLO inh -3% and PNC inhibitor inconclusive.
Screening COc1cc([C@H](O)CO)ccc1O returned 12-hLO inh 5%.
